# TDP1 inh = blocks human tyrosyl-DNA phosphodiesterase 1; recombinant TDP1, AlphaScreen DNA substrate cleavage; Potency, µM (series often up to 130 µM), inactives show at the highest dose activity change, negative = inhibition, actives largely listed as inhibitors; hit rate 0.28% among 350,000; Q9NUW8; note: potency is the fitted concentration of half-maximal effect; % is set by controls: 0 for no effect and ±100 for the full control effect; nearly all actives have a fitted effect of over 40% in size
# Target sequence (Q9NUW8 whole entry, looked up): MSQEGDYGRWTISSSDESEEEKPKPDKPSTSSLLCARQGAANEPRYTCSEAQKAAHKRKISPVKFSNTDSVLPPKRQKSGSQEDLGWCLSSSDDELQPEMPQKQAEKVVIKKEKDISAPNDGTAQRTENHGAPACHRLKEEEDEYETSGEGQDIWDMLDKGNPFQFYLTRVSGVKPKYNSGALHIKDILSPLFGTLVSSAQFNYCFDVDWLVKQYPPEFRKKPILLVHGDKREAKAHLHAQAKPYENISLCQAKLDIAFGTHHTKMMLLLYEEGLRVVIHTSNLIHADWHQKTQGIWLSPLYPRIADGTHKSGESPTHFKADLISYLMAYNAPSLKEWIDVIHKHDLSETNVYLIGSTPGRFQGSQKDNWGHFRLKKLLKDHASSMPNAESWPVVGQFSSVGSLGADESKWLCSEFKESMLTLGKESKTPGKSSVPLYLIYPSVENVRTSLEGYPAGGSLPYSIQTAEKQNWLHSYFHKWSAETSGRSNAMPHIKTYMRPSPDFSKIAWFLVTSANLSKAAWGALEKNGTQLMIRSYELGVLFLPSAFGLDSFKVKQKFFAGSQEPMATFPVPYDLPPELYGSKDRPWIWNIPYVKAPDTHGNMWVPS
#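 Enzyme-compound mixtures sat 15 min at room temperature, followed by a 5 min reaction with 15 nM final substrate and 10 min with AlphaScreen beads. Recombinant human Tdp1 was used at 1 nM final.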
# DT40 TDP1 no CPT = qHTS for Inhibitors of human tyrosyl-DNA phosphodiesterase 1 (TDP1): qHTS in cells in absence of CPT | DT40 Tdp1-/- hTDP1 cells, no CPT, ATP luminescence, 48 h | Potency, µM (top dose mostly 46.2 µM), inactives show at the top dose activity change, negative = growth inhibition, hits mostly inhibitors | hit rate 15% among 420,000 | AID 686978, 2013; note: potency is the fitted concentration of half-maximal effect; % is set by controls: 0 for no effect and ±100 for the full control effect; nearly all actives have a fitted effect of over 55% in size
#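 Compound effects on proliferation are scored in DT40 Tdp1-/-;hTDP1 cells in the absence of CPT. ATP levels (CellTiter-Glo luminescence) are recorded after a ≥48 hr, 37 °C incubation.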
# TGFb SMAD3 inh = inhibitors of TGF-b signaling | AID 588855 | hit rate 1.2% among 410,000 | HepG2 CAGA-GFP TGF-b/SMAD3 reporter, GFP fluorescence, 18 h; TGF-beta stimulated, 500 pg/mL final | Potency, µM (titrated, usually from 46.1 µM), for the others: at the top dose activity, negative = inhibition, actives largely listed as inhibitors; note: potency is the fitted concentration of half-maximal effect; % is set by controls: 0 for no effect and ±100 for the full control effect; nearly all actives have a fitted effect of over 65% in size
#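 Using HEPG2 CAGA-GFP reporter cells at 1000 cells/well, we pinned test compounds, stimulated with recombinant TGF-beta (500 pg/mL final) and measured total well GFP after 18 h.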
# TDP1 cell CPT = growth inhibition of DT40 Tdp1-/-;hTDP1 cells with camptothecin (screen for TDP1 inhibitors) | chicken DT40 Tdp1-/-;hTDP1 cells + 20 nM CPT, ATP luminescence, 48 h | Potency, µM (highest dose often 46.2 µM), for the others: at the highest dose activity change, negative = growth inhibition, actives largely listed as inhibitors | hit rate 12% among 420,000; note: potency is the fitted concentration of half-maximal effect; % is set by controls: 0 for no effect and ±100 for the full control effect; nearly all actives have a fitted effect of over 55% in size
#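 Cell growth measured by CellTiter-Glo luminescence after a minimum 48 h, 37 C compound exposure with 20 nM CPT in Tdp1-knockout DT40 cells stably expressing hTDP1, seeded 400/well; qHTS titration format.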
# HepG2 tox = HepG2 cytotoxicity, counter-screen for TGF-b inhibitors. hit rate 0.76% among 410,000. HepG2 CAGA-GFP viability, ATP luminescence, 18 h. Potency, µM (series often up to 46.1 µM), without a hit: top-dose activity change, negative = cytotoxicity, most hits filed as cytotoxic; note: potency is the fitted concentration of half-maximal effect
#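 HepG2 CAGA-GFP cells (1000/well, DMEM with 1% FBS) received compound, then TGF-beta at 500 pg/mL final, and were incubated 18 hours at 37 degrees C. Viability was read by CellTiter-Glo luminescence. Media-only wells were set as complete cell-killing and DMSO as no toxicity.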
# IL-1B inflam inh = inflammasome signaling inhibition, IL-1 beta readout. hit rate 4.7% among 360,000. AID 743279. activity change, % at 57.5 µM. THP-1 LPS/ATP IL-1B secretion, AlphaLISA, 16 h; hits give low values; in the data active = activity change below about -50%; inconclusive = mostly about -30% to -49%; note: % is set by controls: 0 for no effect and ±100 for the full control effect
#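 Secreted IL-1B measured by AlphaLISA bead assay after 16 h compound exposure of THP-1 cells; compounds (final up to 57.5 uM) added 1 h before LPS (250 ng/mL) and ATP (1.25 mM) stimulation; lower signal means less secretion.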
# The depositor's hits bear a star; ? = inconclusive; · = no result given; [ ] = remark or other dose. This is a sample that favours compounds with a hit; in the whole collection about 18% have one here. Unless noted, calls come from the whole dose curve; as a rule, active = well fitted curve in the direction sought with a large enough effect; inconclusive = small, poorly fitted or top-dose-only effect, or another doubt; inactive = no such curve, though single readings can be large; an effect the other way counts as inactive or inconclusive.
SMILES,TDP1 inh,DT40 TDP1 no CPT,TGFb SMAD3 inh,TDP1 cell CPT,HepG2 tox,IL-1B inflam inh
O=S1(=O)CCOC[C@H](c2ccccc2)N1Cc1ccccc1,·,?,-10%,?,-7%,-3
O=C(CSc1nc(-c2ccccc2)cn1-c1ccccc1)Nc1ccccc1,10%,?,-23%,?,-3%,·
COC(=O)c1ccc(Cn2nc(-c3cc(C)ccc3C)ccc2=O)cc1,·,?,-1%,-28%,-1%,12
Cc1cccc(C)c1NC(=O)CSCc1cnn(-c2ccccc2)c1-n1cccc1,11%,10µM*,?,10µM*,-16%,·
CN(Cc1ccc(Cl)cc1Cl)C(=O)Cc1ccc(S(=O)(=O)N2CCOCC2)s1,·,?,-9%,?,-4%,4
CC(=O)C1=C(C)NC(SCC(=O)Nc2nc3ccccc3s2)=C(C#N)C1c1ccc(Cl)cc1 (stereo unspecified),5%,18µM*,?,?,-4%,-3
Cc1ccc(C(=O)N(Cc2nc3ccccc3c(=O)[nH]2)C2CCCC2)cc1,-5%,?,-9%,13µM*,-14%,-22
O=C(Nc1cccc(Cl)c1)C(Cc1ccccc1)n1cccc1 (stereo unspecified),2%,18µM*,?,23µM*,-59%,·
OCC1=C[C@@H](O)[C@@H]2C=CO[C@@H](OC3O[C@H](CO)[C@@H](O)[C@H](O)[C@H]3O)[C@H]12 (stereo partly specified),4%,·,·,·,·,·
O=C(NCc1ccc(F)cc1)c1cc(Sc2ccc(F)cc2F)nc2ccccc12,5%,?,-10%,16µM*,-36%,·
COc1ccc(CCNC(=O)c2cc(C3CC3)nc3c2cnn3C(C)C)cc1,-3%,18µM*,3%,?,-7%,-27
CCN1CCN(c2ncnc3c2sc2nc(N4CCOCC4)c4c(c23)CCC4)CC1,0%,?,17%,?,6%,45
CCOC(=O)C1(Cc2ccc(OC)cc2)CCN(C(=O)c2cc(C)nn2C)CC1,2%,18µM*,?,23µM*,-37%,22
O=C1C(Cl)=C(N2CCC(C(=O)O)CC2)C(=O)c2ccccc21,-5%,16µM*,?,15µM*,-75%,0
FC(F)(F)c1cccc(NCc2n[nH]c(=S)n2C2CCCCC2)c1,1%,13µM*,0%,?,-48%,-14
COC(=O)N1C(=O)[C@](c2ccsc2)(C(C)C)N1C(=O)OC,·,?,?,15µM*,-27%,-99*
CCN(CC(=O)N1CCN(Cc2ccccc2)CC1)S(=O)(=O)c1ccccc1,1%,?,-18%,-22%,-20%,7
Cc1cc(OCc2cc(C(=O)NCCN3CCCCC3CO)no2)cc(C)c1Cl (stereo unspecified),1%,?,0%,?,-64%,-62*
Cn1c2ccc(F)cc2c2nnc(SCC(=O)Nc3cccc(O)c3)nc21,·,?,-2%,1%,-8%,-71*
COc1ccc(C(C)(NC(C)=O)c2nc(/C=C/c3ccccc3)cs2)cc1 (stereo unspecified),·,?,-2%,?,-18%,-1
N#CC1=C(N)C2=CCCC[C@H]2[C@H](c2ccc(Br)cc2)C1(C#N)C#N,-1%,?,?,?,1%,-95*
COc1ccccc1N1CCN(C(=O)CC(NC(=O)c2ccccc2Cl)c2ccccc2)CC1 (stereo unspecified),-8%,?,2%,-28%,15%,-6
O=C(NNC(=O)c1ccccc1-n1cccc1)c1ccc(Cl)cc1,10%,-11%,23%,5%,3%,10
COc1cccc2[nH]c3c(=O)[nH]cnc3c12,·,6%,3%,3%,8%,40
O=[N+]([O-])c1cc(S(=O)(=O)N2CCCC2)ccc1OCCOc1ccccc1,0%,?,-12%,?,-4%,?
SMILES,TDP1 inh,DT40 TDP1 no CPT,TGFb SMAD3 inh,TDP1 cell CPT,HepG2 tox,IL-1B inflam inh
CCOC(=O)c1cnc2cc(C(F)(F)F)ccc2c1N1CCN(c2ccc(F)cc2)CC1,1%,21µM*,-3%,?,5%,·
COc1ccc(/C=N/NC(=S)Nc2cccc(C(=O)O)c2)cc1OC,-1%,-6%,3%,9%,0%,29
CCS(=O)(=O)N1CCc2cc(C(=O)Nc3cccc(C(C)=O)c3)ccc21,11%,18µM*,24%,?,-16%,·
CCOC(=O)c1cccc(COC(=O)c2cccc(-c3nnc(-c4ccccc4)o3)c2)c1,3%,16µM*,-1%,26µM*,-14%,-10
Cc1cccc(N2CCN(c3nc4ccccc4c4nnc(C)n34)CC2)c1C,-5%,12µM*,?,13µM*,4%,·
COc1ccc(C(C)=O)cc1COC(=O)C1CC(=O)N(Cc2ccccc2)C1 (stereo unspecified),3%,9%,1%,5%,7%,0
CCN(CC)S(=O)(=O)c1ccc(C)c(NC(=S)N2CCN(c3ccccn3)CC2)c1,·,15µM*,-3%,18µM*,-3%,-73*
Cc1ccc2c(Sc3ccccc3)c(C(=O)NCc3ccccc3F)[nH]c2c1,6%,?,4%,9.2µM*,0%,·
Cc1ccc(C(=O)Nc2ccc(Br)c(C(F)(F)F)c2)cc1,-10%,23µM*,0%,?,-28%,?
CCOc1ccc(CN(C)c2nc(-c3cccnc3)nc3ccccc23)cc1OC,15%,?,?,13µM*,-29%,-93*
O=C(CSc1ccccc1)Nc1ccc(Cl)c(S(=O)(=O)N2CCOCC2)c1,-3%,-26%,-2%,-2%,-7%,-23
C=CCOc1ccc(C2=NOC(C(=O)Nc3ccc4c(c3)OCCO4)C2)cc1OC (stereo unspecified),·,-28%,-25%,6%,-14%,-18
CCc1cc(=O)oc2c3c(cc(OCC(=O)NCc4cccnc4)c12)OC(C)(C)CC3,·,21µM*,-3%,?,-18%,-1
CCOc1ccc(S(=O)(=O)N2CCC(C(=O)NCc3cccnc3)CC2)cc1C,3%,-28%,?,-24%,6%,1
CN(C)CCCNC(=S)Nc1ccc(-c2ccccc2)cc1,3%,?,-1%,?,-6%,-6
c1ccc2c(N=NN3CCCCC3)ccnc2c1,·,?,-1%,-129%,-16%,·

# Screening data: PubChem BioAssay, National Center for Advancing Translational Sciences (NCATS)
